From PubChem
A3A deaminase – human APOBEC3A DNA deaminase inhibition; P31941; recombinant A3A, FAM/TAMRA ssDNA deamination fluorescence; inhibition, % at 20 µM; hit rate 0.41% among 330,000;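 active = at least 40% inhibition at 20 µM here, with at most 30% in a related deaminase screen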;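 note: plate controls were A3A with DMSO for no effect and wells lacking A3A enzyme for full effect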
Target sequence (P31941 whole entry, looked up): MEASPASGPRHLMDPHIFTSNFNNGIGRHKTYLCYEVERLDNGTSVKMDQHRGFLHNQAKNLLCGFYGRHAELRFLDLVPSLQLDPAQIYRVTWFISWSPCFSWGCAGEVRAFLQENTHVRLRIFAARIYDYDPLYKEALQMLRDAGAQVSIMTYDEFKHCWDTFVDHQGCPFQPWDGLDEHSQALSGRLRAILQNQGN
PfG6PD inh – PfG6PD (Plasmodium falciparum) enzyme inhibition; PfGluPho enzyme, NADPH resazurin-diaphorase fluorescence; inhibition, % at 20 µM; AID 504690; hit rate 0.78% among 350,000;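 active = inhibition reaching at least a set limit at 20 µM in the primary screen, cut at about 59% in these data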;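 note: 0% = DMSO wells with substrate and 100% = DMSO wells lacking glucose-6-phosphate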
H9c2 protect – protects H9c2 cardiomyocytes from peroxide injury; protection from H2O2 cell death, % at 20 µM; hit rate 0.63% among 360,000; H2O2 injury protection, ATPLite, 2 h;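 active = compounds giving at least 50% protection of heart cells from peroxide-induced death in the single-dose screen, raw or plate-pattern-corrected value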;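 note: 0% = DMSO wells with peroxide and 100% = DMSO wells without peroxide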
H9c2 TAG inh – inhibitors of triacylglycerol accumulation | H9c2 cells, Nile Red lipid (TAG) fluorescence; cells loaded with 200 µM oleic acid | inhibition, % at 12.5 µM | hit rate 0.66% among 230,000;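 active = pattern-corrected inhibition of lipid staining of at least 50% with the nuclear-stain viability signal not falling by more than 50%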;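 note: 0% = DMSO wells and 100% = triacsin C control wells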
A3G deaminase – inhibitors of human APOBEC3G DNA deaminase; Q9HC16; recombinant A3G, ssDNA deamination FAM/TAMRA fluorescence; inhibition, % at 20 µM; hit rate 0.28% among 330,000; AID 493012;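 active = inhibition of at least 40% at 20 µM, with no more than 30% in the related APOBEC3A deaminase screen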;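 note: plate controls were DMSO wells with A3G for no effect and wells lacking A3G enzyme for full effect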
NadD block – NadD (S. aureus) enzyme inhibition; purified NadD enzyme, colorimetric absorbance read-out; inhibition, % at 20 µM; hit rate 0.78% among 360,000; AID 602399; in the data active = inhibition above about 26%
NadD inh conf – NadD (S. aureus) inhibition, single concentration confirmation; hit rate 13% among 2,000; purified S. aureus NadD, colorimetric enzyme assay; inhibition, % at 20 µM; AID 624309; shares compounds with NadD block; in the data active = inhibition mostly above about 42%, no sharp cut-off; inactive = mostly below about 42%
* hit, by the source's call; . = no result given. In the library only some 2.9% were active in any assay of this set; here they are far more common.

SMILES | A3A deaminase | PfG6PD inh | H9c2 protect | H9c2 TAG inh | A3G deaminase | NadD block | NadD inh conf
CC(C)c1ccc(NC(=O)COc2ccc(S(=O)(=O)N3CCOCC3)cc2)cc1 | -1 | -12 | -1 | -22 | -3 | 46* | 1
COc1cccc(C2(c3cccc(OC)c3)CC2C(=O)Nc2cccc3ccccc23)c1 (stereo unspecified) | -3 | 15 | -2 | . | -7 | 20 | .
CCN1c2ccccc2NC2C1C(C(C)=O)C(=O)N2c1ccc(Cl)cc1 (stereo unspecified) | -7 | 29 | -14 | . | -15 | 37* | 5
Cc1sc2ncnc(N3CCC(C(=O)Nc4sc5c(c4C(N)=O)CCC(C)C5)CC3)c2c1C (stereo unspecified) | -1 | -1 | -7 | -6 | -2 | 31* | 11
O=c1c(/C=N/Nc2ccccc2)c(Sc2nnnn2-c2ccccc2)nc2ccccn12 | . | -12 | 0 | -215 | . | 31* | 6
CCOC(=O)C1CCN(CCCSc2ccccc2)CC1 | . | 7 | 9 | 6 | . | -5 | .
Cc1ccc(C)c(NC(=O)C(OC(=O)c2ccc(NC(=O)CC#N)cc2)c2ccccc2)c1 (stereo unspecified) | 2 | -8 | 2 | 4 | 2 | 37* | 53*
CC(Sc1nnc(-c2cccnc2)n1N)C(=O)NCCC1=CCCCC1 (stereo unspecified) | -4 | -1 | 7 | 9 | -11 | 5 | .
Cc1nnc(-c2ccco2)c2cn(-c3cccc(Br)c3)nc12 | 1 | 17 | 10 | 30 | 7 | 37* | 6
Cc1cnc(C(=O)OCC(=O)N2c3ccccc3NC(=O)C2(C)C)cn1 | -1 | -1 | -3 | 16 | -4 | 0 | .
CCN1CCN(CCCNC(=O)CCC(=O)N2CCOc3ccc(Cl)cc32)CC1 | -1 | -11 | 4 | -1 | -5 | 9 | .
Cc1[nH]n(-c2ccc(Br)cc2)c(=O)c1C=Nc1ccc(S(=O)(=O)Nc2nccs2)cc1 | 2 | -18 | -17 | . | -2 | 42* | 40
COc1cc(OC)c2ccc(=O)oc2c1C(CCN1CCCC1)c1ccc(N(C)C)cc1 (stereo unspecified) | -3 | 1 | 11 | -16 | -9 | -7 | .
CC(=O)Nc1cccc(-c2ccnc3c2CC(C)(C(=O)Nc2ccc(Cl)cc2)O3)c1 (stereo unspecified) | . | . | 23 | 68 | . | 0 | .
Cn1c(Cc2cccs2)nnc1SCC(=O)N1CCCc2ccccc21 | -1 | 3 | 5 | -8 | -3 | -2 | .
CCCN(Cc1cc2cc(OC)ccc2[nH]c1=O)C(=O)c1ccco1 | -1 | -8 | 1 | 0 | -4 | -2 | .
COc1cc2c(cc1NC(=O)CN1CCN(S(=O)(=O)c3ccc(C)cc3)CC1)oc1ccccc12 | -1 | 5 | 2 | 23 | -2 | 33* | 8
O=C(NCc1ccccc1)NC1CCS(=O)(=O)C1 (stereo unspecified) | -5 | -4 | 3 | . | -5 | -2 | .
CN(C)C(CNC(=O)c1cc(-c2ccco2)nc2ccccc12)c1ccccc1 (stereo unspecified) | 58 | 6 | 0 | 2 | 69 | 59* | 59*
Cc1cc(Br)c2nc(-c3ccccc3)c(Cc3cccc(Cl)c3)n2c1 | . | . | . | . | . | 31* | 17
COc1cccc(C(C)(O)c2nc(-c3ccc(F)c(Cl)c3)cs2)c1 (stereo unspecified) | . | . | -15 | -4 | . | -12 | .
COc1ccc(/C=N/NC(=O)c2nc(Cl)c(Cl)c(N)c2Cl)cc1COc1ccc(F)cc1F | 5 | 5 | -2 | -25 | 0 | 53* | 4
O=[N+]([O-])c1ccc(/C=N/Nc2nc(-c3ccccc3)c3cc(Br)ccc3n2)o1 | 4 | -22 | 10 | 10 | -1 | 41* | 12
CC1(C)Cc2c(c(N3CCOCC3)nc3sc4c(NN)ncnc4c23)CS1 | -2 | 12 | 59* | 40 | -2 | 34* | 1
CC(Sc1ncn[nH]1)C(=O)c1c(N)n(C)c(=O)n(C)c1=O (stereo unspecified) | -1 | -26 | 1 | -5 | -5 | -6 | .
